Data on six compounds can be found in publication PMC11062922 (Nature Chemical Biology, 2023).

Common to all, as to set-up: species or system human, MV4-11 + K-562 + COLO205 + SK-N-BE2 + OVCAR-8
For one test, the system named is AGPS. As to conditions: read-out: apparent Kd, n = 1.
In a further test the test system is NNT. Particulars: read-out: apparent Kd; compound concentrations: 100 nM and 1000 nM (sheet 'Samples'), CATDS: 0.50748873234437097; n = 1.
The subject of another test is ADRBK1. Particulars: read-out: apparent Kd; compound concentrations: 100 nM and 1000 nM (sheet 'Samples'), CATDS: 0.13244009116627101; n = 1.
The subject of another test is ERBB3. As to conditions: read-out: apparent Kd; compound concentrations: 100 nM and 1000 nM (sheet 'Samples'), CATDS: 0.13947545743424; n = 1.
A further test relates to MAP2K1. Particulars: read-out: apparent Kd; compound concentrations: 100 nM and 1000 nM (sheet 'Samples'), CATDS: 0.50931897145829497; n = 1.
Another test deals with MAP2K2. Particulars: read-out: apparent Kd, compound concentrations: 100 nM and 1000 nM (sheet 'Samples'), n = 1.
A further test relates to NQO2. Particulars: read-out: apparent Kd; compound concentrations: 100 nM and 1000 nM (sheet 'Samples'), CATDS: 0.16308472458482501; n = 1.
The subject of the next test is COX5A. Particulars: read-out: apparent Kd; compound concentrations:100 nM and 1000 nM (sheet 'Samples'); n = 1.
The subject of the next test is TGFBR1. Particulars: read-out: apparent Kd; compound concentrations:100 nM and 1000 nM (sheet 'Samples'); n = 1.
The next test relates to AKT2. As to conditions: read-out: apparent Kd; compound concentrations:100 nM and 1000 nM (sheet 'Samples'); n = 1.
The subject of another test is CDK16. As to conditions: read-out: apparent Kd; compound concentrations:100 nM and 1000 nM (sheet 'Samples'); n = 1.
Another test deals with CDK17. Particulars: read-out: apparent Kd; compound concentrations:100 nM and 1000 nM (sheet 'Samples'); n = 1.
In another test the test system is CDKL5. Particulars: read-out: apparent Kd; compound concentrations:100 nM and 1000 nM (sheet 'Samples'); n = 1.
The next test relates to T1, DJA1.
T1 construct: gene DNAJA1
As to conditions: read-out: apparent Kd; compound concentrations:100 nM and 1000 nM (sheet 'Samples'); n = 1.

The next test deals with GSK3A. As to conditions: read-out: apparent Kd; compound concentrations:100 nM and 1000 nM (sheet 'Samples'); n = 1.
A further test relates to GSK3B. Particulars: read-out: apparent Kd; compound concentrations:100 nM and 1000 nM (sheet 'Samples'); n = 1.
For the next test, the system named is JAK2. Particulars: read-out: apparent Kd; compound concentrations:100 nM and 1000 nM (sheet 'Samples'); n = 1.
The subject of the next test is MAPK14. As to conditions: read-out: apparent Kd; compound concentrations:100 nM and 1000 nM (sheet 'Samples'); n = 1.
In a further test the test system is PIK3CA. As to conditions: read-out: apparent Kd; compound concentrations:100 nM and 1000 nM (sheet 'Samples'); n = 1.
The test system of the next test is PIK3CD. Particulars: read-out: apparent Kd; compound concentrations:100 nM and 1000 nM (sheet 'Samples'); n = 1.
Another test deals with RPS6KA6. As to conditions: read-out: apparent Kd; compound concentrations:100 nM and 1000 nM (sheet 'Samples'); n = 1.
For the next test, the system named is AGK. As to conditions: read-out: apparent Kd; compound concentrations: 100 nM and 1000 nM (sheet 'Samples'), CATDS: 0.56358245780801897; n = 1.
The subject of another test is CDC42BPA. Particulars: read-out: apparent Kd; compound concentrations:100 nM and 1000 nM (sheet 'Samples'); n = 1.
The test system of another test is CDC42BPG. As to conditions: read-out: apparent Kd; compound concentrations:100 nM and 1000 nM (sheet 'Samples'); n = 1.
In the next test the test system is CIT. As to conditions: read-out: apparent Kd; compound concentrations:100 nM and 1000 nM (sheet 'Samples'); n = 1.
A further test deals with LATS1. Particulars: read-out: apparent Kd; compound concentrations:100 nM and 1000 nM (sheet 'Samples'); n = 1.
The test system of a further test is MAPKAPK2. As to conditions: read-out: apparent Kd; compound concentrations:100 nM and 1000 nM (sheet 'Samples'); n = 1.
For the next test, the system named is MARK2. As to conditions: read-out: apparent Kd; compound concentrations:100 nM and 1000 nM (sheet 'Samples'); n = 1.
A further test deals with MARK3. Particulars: read-out: apparent Kd; compound concentrations:100 nM and 1000 nM (sheet 'Samples'); n = 1.
The test system of the next test is MARK4. As to conditions: read-out: apparent Kd; compound concentrations:100 nM and 1000 nM (sheet 'Samples'); n = 1.
A further test has as its system PAK4. As to conditions: read-out: apparent Kd; compound concentrations:100 nM and 1000 nM (sheet 'Samples'); n = 1.
The subject of the next test is PAK6. As to conditions: read-out: apparent Kd; compound concentrations:100 nM and 1000 nM (sheet 'Samples'); n = 1.
The subject of another test is PKN1. As to conditions: read-out: apparent Kd; compound concentrations:100 nM and 1000 nM (sheet 'Samples'); n = 1.
A further test concerns PKN3. Particulars: read-out: apparent Kd; compound concentrations:100 nM and 1000 nM (sheet 'Samples'); n = 1.
A further test concerns PRKACA. As to conditions: read-out: apparent Kd; compound concentrations:100 nM and 1000 nM (sheet 'Samples'); n = 1.
The next test concerns PRKACB. Particulars: read-out: apparent Kd; compound concentrations:100 nM and 1000 nM (sheet 'Samples'); n = 1.
The subject of the next test is PRKCD. As to conditions: read-out: apparent Kd; compound concentrations:100 nM and 1000 nM (sheet 'Samples'); n = 1.
A further test relates to PRKCI. Particulars: read-out: apparent Kd; compound concentrations:100 nM and 1000 nM (sheet 'Samples'); n = 1.
A further test deals with PRKG1. Particulars: read-out: apparent Kd; compound concentrations:100 nM and 1000 nM (sheet 'Samples'); n = 1.
Another test deals with PRKX. Particulars: read-out: apparent Kd; compound concentrations:100 nM and 1000 nM (sheet 'Samples'); n = 1.
Another test has as its system ROCK2. As to conditions: read-out: apparent Kd; compound concentrations:100 nM and 1000 nM (sheet 'Samples'); n = 1.
The test system of the next test is RPS6KA4. Particulars: read-out: apparent Kd; compound concentrations:100 nM and 1000 nM (sheet 'Samples'); n = 1.

Each structure is given as a SMILES string. Like-named read-outs stand apart in the source and are kept apart here.

For the compound `Cc1cc(O)cc(C)c1/C=C/c1cncc(C(=O)N(C)C)c1` [GW427984X], the potency estimated from few doses with AGPS (compound concentrations: 100 nM and 1000 nM (sheet 'Samples'), CATDS: 0.49272906791281001) is 1860 nM; in the test on NNT it was 1750 nM.
With `Cn1c(=O)c(F)c(Nc2ccc(I)cc2F)c2c(=O)n(OC[C@H](O)CO)cnc21` [TPKI-16], the potency estimated from few doses in the test on ADRBK1 is 1780 nM; with ERBB3, 1370 nM; in the test with MAP2K1, 12.2 nM; in the test with MAP2K2 (CATDS: 0.45776902126379299), 15 nM; with NQO2, 677 nM.
As for `Fc1ccc(-c2cc(-c3c[nH]nc3-c3ccccn3)ccn2)cc1` [GW680975X], the potency estimated from few doses was 1790 nM in the test on AGPS (compound concentrations:100 nM and 1000 nM (sheet 'Samples')); 132 nM in the test with COX5A; 960 nM in the test with TGFBR1.
Regarding `CN1CCC(C(=O)Nc2n[nH]c3nnc(-c4ccccc4)cc23)CC1.Cl` [SB-678557-A], the potency estimated from few doses in the test on AKT2 was 2390 nM; with CDK16, 1070 nM; with CDK17, 1910 nM; in the test on CDKL5, 75.2 nM; in the test with DJA1, 1840 nM; in the test with GSK3A it was 3.32 nM. Besides, the potency estimated from few doses in the test on GSK3B was 8.23 nM; in the test on JAK2, 721 nM; in the test with MAPK14 it was 1690 nM; in the test with PIK3CA, 183 nM; in the test with PIK3CD, 173 nM; in the test on RPS6KA6, 1150 nM.
`Cc1ccc(S(=O)(=O)Nc2ccc(Nc3nccc(Nc4cccc5[nH]ncc45)n3)cc2)cc1` [GSK581271A]: the potency estimated from few doses was 1530 nM in the test with AGK and 2420 nM in the test with MAP2K2 (CATDS: 0.44930961839154798).
Take `CCn1c(-c2nonc2N)nc2c(C#CC(C)(C)O)ncc(OCCCCN)c21.CCn1c(-c2nonc2N)nc2c(C#CC(C)(C)O)ncc(OCCCCN)c21.O=C(O)C(F)(F)F.O=C(O)C(F)(F)F` [GSK507274A]: the potency estimated from few doses in the test with AKT2 was 1440 nM; with CDC42BPA it was 2200 nM; in the test on CDC42BPG, 1800 nM; in the test with CIT, 554 nM; in the test on GSK3A, 328 nM; in the test with GSK3B it was 488 nM. In addition, the potency estimated from few doses with LATS1 was 83.9 nM; with MAPKAPK2 it was 1370 nM; in the test on MARK2, 440 nM; in the test with MARK3, 178 nM; with MARK4, 629 nM; in the test on PAK4, 30.9 nM. Moreover, the potency estimated from few doses with PAK6 is 99.3 nM; in the test with PKN1 it was 191 nM; with PKN3, 13 nM; in the test with PRKACA, 787 nM; in the test on PRKACB, 965 nM; with PRKCD, 1450 nM. The potency estimated from few doses with PRKCI was 1890 nM; in the test with PRKG1 it was 1070 nM; with PRKX, 54.1 nM; in the test with ROCK2, 446 nM; in the test with RPS6KA4 it was 749 nM.
